Screening data deposited in PubChem by several laboratories.
TIM10 inh – growth inhibitors of TIM10 yeast strain; S. cerevisiae TIM10 strain growth, BacTiter-Glo luminescence, 24 h; inhibition, % at 10 µM; actives 1.4% (n = 330,000); AID 463195;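 active means inhibition of 40% or more at the single tested concentration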;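 further: wild-type TIM10 isogenic control strain grown at permissive 25 °C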
SKKanGAS inh – inhibitors of SKKanGAS S. pyogenes growth in kanamycin (SK-promoter or general growth effect); actives 1.3% (n = 300,000); BacTiter-Glo, 6 h; inhibition, % at 7.5 µM;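 active means mean replicate score, as percent of positive control median, at least 50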;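 further: strain carries kanamycin resistance gene driven by streptokinase promoter and grows in 40 µg/ml kanamycin; loss of luminescence reflects streptokinase promoter inhibition or plain growth inhibition; 0% = median of DMSO wells and 100% = positive control at its reference dose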
PfHsp90 set2 – reduces growth (ATP signal) of yeast expressing P. falciparum Hsp90; inhibition, % at 9.4 µM; actives 0.32% (n = 310,000); S. cerevisiae expressing PfHsp90, BacTiter-Glo ATP, 48 h; yeast lacking PDR1 and PDR3 efflux regulators;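 active means every replicate shows inhibition above about 80%, whatever the replicate mean, limit read from the data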;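 further: 0% = DMSO neutral controls and 100% = 20 µM radicicol positive controls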
tim23-1 inh – inhibits growth of tim23-1 mutant yeast | S. cerevisiae tim23-1 growth, BacTiter-Glo luminescence, 24 h | inhibition, % at 20 µM | actives 1.3% (n = 330,000) | AID 463212;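 active means growth inhibition of the mutant yeast at or above 50%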;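 further: temperature-sensitive mutant grown at 25 °C; plate controls were DMSO-treated mutant yeast for no effect and medium wells lacking yeast for full effect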
V-ATPase pHluor – yeast V-ATPase proton transport regulation by pHLuorin; S. cerevisiae, pHLuorin cytosolic pH fluorescence; response, % at 10 µM; actives 0.37% (n = 350,000); AID 504577; in the data active means response mostly above about 7.3%, no sharp cut-off; inactive means mostly below about 5.4%; further: actives read high
tim10-1 inh – inhibits growth of tim10-1 mutant yeast; AID 463190; S. cerevisiae tim10-1 ts strain growth, BacTiter-Glo, 24 h; inhibition, % at 20 µM; actives 2.2% (n = 330,000);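 active means inhibition of at least 40%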;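 further: mutant grown at 25 °C; 0% = DMSO wells with yeast and 100% = wells holding no yeast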
TIM10 conf – confirmation of TIM10 yeast growth inhibitors | S. cerevisiae tim10 strain growth, BacTiter-Glo luminescence, 24 h | inhibition, % at 10 µM | AID 463215 | actives 63% (n = 4,600) | shares compounds with TIM10 inh;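 active means inhibition of yeast growth at or above a set limit in either of two replicates at 10 µM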;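 further: this counterscreen used the strain with wild-type TIM10; 0% = yeast with DMSO and 100% = medium wells lacking yeast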
Starred values were filed as active, the others as inactive; / = no result given. Shown are actives, neighbours in structure and some others; about 4.6% of the full set was active somewhere.

SMILES	TIM10 inh	SKKanGAS inh	PfHsp90 set2	tim23-1 inh	V-ATPase pHluor	tim10-1 inh	TIM10 conf
COc1ccccc1NC(=S)N(Cc1cccnc1)Cc1ccccc1Cl	31	6	7	7	0	24	/
Cc1ccccc1CCN1CCCC(CN(C)C(=O)c2ccc3ncccc3c2)C1 (stereo not drawn)	-1	-8	5	9	0	14	/
CCOc1ccc(C2=NNC(c3cccnc3)=Nc3ccc(OC)cc32)cc1	51*	-5	3	11	4	14	31
Cc1ccc(C(=O)NNC(=S)NC(=O)c2ccc(Cl)cc2)cc1	48*	100*	-8	36	4	38	31*
COc1ccccc1NC(=S)N(Cc1ccc(C)cc1)Cc1cccnc1	47*	12	14	29	0	38	15
Cc1cccc(NC(=S)N=Nc2c(O)[nH]c3ccccc23)c1	41*	97*	-51	38	2	34	37*
COCc1ccc(C(=O)NC2CCCc3c2cnn3-c2cc(C)cc(C)c2)s1 (stereo not drawn)	9	22	13	27	2	20	/
O=S(=O)(Nc1ccccc1O)c1ccc(Cl)nc1	0	-4	-1	6	0	-15	/
COc1ccccc1-c1cc(C(F)(F)F)nc(S(=O)(=O)CCCC(=O)Nc2cccnc2Cl)n1	/	/	-29	/	2	/	/
O=C(Nc1ccc(C(=O)O)cc1)/C(=C\C=C\c1ccccc1)NC(=O)c1ccccc1Br	0	12	8	-13	-6	3	/
CCC(C)(C)NC(=S)Nc1ccccc1C	0	-3	0	10	-2	-10	/
O=C(N=Nc1c(O)[nH]c2ccccc12)Nc1ccccc1	/	/	-5	/	9	/	/
O=C(/C=C/c1cc(Br)ccc1O)c1ccco1	66*	-14	101*	-86	-1	-130	80*
N#Cc1ccc(/C=C/C(=O)c2ccco2)cc1	-3	-8	-2	8	0	27	/
CC(=O)CSc1ncnc2sc3c(c12)CCC(C)C3 (stereo not drawn)	43*	-1	-30	37	3	40	-5
Cc1cc(-c2ccc(S(=O)(=O)N3CCN(c4cccc(C)c4C)CC3)s2)on1	8	-13	9	2	0	1	/
CCOc1ccc2c(c1)C(c1ccc(C)cc1)=NNC(c1ccc(OC)cc1)=N2	0	-4	-14	28	2	-4	/
CCn1c(C)cs/c1=N\C(=S)Nc1ccccc1C	41*	-1	4	48	1	35	-34
Cc1cc2oc(=O)cc(-c3ccccc3)c2c(C)c1-c1ccc(C#N)cc1	3	/	-19	42	-1	16	/
CCOC(=O)c1cc(-c2cccc([N+](=O)[O-])c2)n[nH]1	48*	-7	11	0	1	36	28*
Cc1ccc2nc(Cl)c3nnnn3c2c1	55*	-1	107*	14	10.0*	-74	71*
Cc1ccc(/C=C/C(=O)c2cc(Br)ccc2OC(=O)c2ccco2)cc1	47*	19	-14	40	2	37	44*
CC(C)c1cc(CN2C(C)COCC2C)cc(C(C)C)c1O (stereo not drawn)	/	/	/	/	0	/	/
CNC(=S)N1CCc2cc(OC)c(OC)cc2C1	-15	-4	-8	2	2	-12	/
COC(=O)[C@@H](NC(=O)NCCC1=CCCCC1)C(C)C	49*	0	1	6	-1	10	-16
SMILES	TIM10 inh	SKKanGAS inh	PfHsp90 set2	tim23-1 inh	V-ATPase pHluor	tim10-1 inh	TIM10 conf
O=C(NC(=S)NNC(=O)c1ccccc1O)c1cccc([N+](=O)[O-])c1	42*	29	11	20	2	-18	56*
C[C@@H]1CN(C(=O)c2nc3ccc(Cl)cn3c2CN(C)CCc2cnn(C)c2)C[C@H](C)O1	8	0	-22	13	-3	30	/
O=C(COc1ccc2ccc(=O)oc2c1)Nc1cccc(S(=O)(=O)N2CCCCC2)c1	-6	/	/	-7	1	-9	/
O=C(OC(C(=O)NC1CCCCC1)c1ccccc1F)c1ccco1 (stereo not drawn)	1	6	5	26	3	7	/
Cc1ccc(S(=O)(=O)Cc2cc(F)c([N+](=O)[O-])cc2[N+](=O)[O-])cc1	89*	6	73	-8	2	29	68*
Cn1nnnc1SC(C(=O)Nc1ccc(F)cc1)c1ccccc1 (stereo not drawn)	17	0	16	14	1	19	/
COc1ccccc1-c1cc(C(F)(F)F)nc(S(=O)(=O)CCCC(=O)NCc2ccc(F)cc2)n1	50*	-8	/	9	-2	38	14
N#C/C(=N\Nc1cc(Cl)cc(Cl)c1)c1nnc2n1CCCCC2	41*	-2	/	13	-1	35	28
Cn1c(SC(C(=O)Nc2ccc(F)cc2)c2ccccc2)nc2ccccc21 (stereo not drawn)	46*	0	13	30	1	32	43*
CCOC(=O)c1c(N)sc2c(OCC)c(Br)ccc12	41*	-5	25	47	2	30	23
CC1CCc2c(C(=O)Nc3nccs3)csc2C1 (stereo not drawn)	43*	-9	-36	43	-1	34	43*
CC1CC(C)CN(C(=O)COC(=O)c2ccc(S(=O)(=O)N(C)c3ccccc3)cc2)C1 (stereo not drawn)	22	/	/	12	6	0	/
CCOCCCNC(=O)Cn1cnc2c(cnn2-c2ccc(OC)cc2)c1=O	50*	-5	21	-3	1	-14	-6
O=C(CS(=O)(=O)Cc1ccccc1)c1ccccc1	/	/	/	/	-1	/	/
O=S(=O)(c1ccc(F)cc1)N1CCN(CC(O)COc2ccccc2F)CC1 (stereo not drawn)	-4	-1	12	15	2	10	/
CC1CCc2c(C(=O)Nc3ccccn3)csc2C1 (stereo not drawn)	13	8	9	40	9	7	/
COc1ccccc1-c1cc(C(F)(F)F)nc(S(=O)(=O)CCCC(=O)NC(C)C)n1	42*	7	-18	32	-2	38	-20
Oc1ccccc1Cn1c(-c2ccccc2O)nc2ccccc21	52*	15	-11	3	3	35	22
O=C(NC(=S)Nc1ccc2c(c1)OCCO2)c1cccc2ccccc12	44*	33	4	40	2	39	48*
COc1ccc(Cc2nc(C)cc(Cl)n2)cc1[N+](=O)[O-]	42*	-2	-11	-9	0	-4	-4
O=C(CCN1C(=O)C2C3CCC(C3)C2C1=O)OCC(=O)c1ccc(Cl)cc1 (stereo not drawn)	-4	-3	22	-1	-4	-2	/
